Measurements published in PubChem BioAssay AID1159580 (chemical genetic matrix, 2015).
Screen size: about 5,500 compounds; about 2,000 (36%) were called active. About 18% were inconclusive and are not listed. No stated cut-off is given here; in the data, active means normalized growth mostly below about 0.91 (no sharp cut-off); inconclusive means no clear call, values can overlap the other calls; inactive means mostly above about 0.92. Some of the results follow.

Assay: chemical genetic growth profiling, strain panel (AID 1159580);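 further: tested at 20 µM; growth read once vehicle control cultures reached saturation at 30 °C; 1 = growth at the plate median or of vehicle wells; lower values mean less growth of the strain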
Details: S. cerevisiae deletion strains, growth OD

Measured: normalized growth

Cc1c(O)c(C(=O)CC(C)C)c2oc3c(C(=O)CC(C)C)c(O)c(C)c(O)c3c2c1O
inactive: locus YAL013W, strain DEP1, hits give low values 1.01 | locus YBR021W, strain FUR4, hits give low values 0.943 | locus YBR229C, strain ROT2, hits give low values 0.993 | locus YCL029C, strain bik1, hits give low values 1.01 | locus YDL035C, strain GPR1, hits give low values 0.994 | locus YDL074C, strain BRE1, hits give low values 0.978 | locus YDL101C, strain DUN1, hits give low values 1 | locus YDL134C, strain PPH21, hits give low values 0.991 | locus YDL185W, strain tfp1, hits give low values 1 | locus YDL192W, strain arf1, hits give low values 0.987 | locus YDR101C, strain arx1, hits give low values 0.972 | locus YDR150W, strain NUM1, hits give low values 1.01 | locus YDR162C, strain NBP2, hits give low values 1 | locus YDR318W, strain mcm21, hits give low values 0.997 | locus YDR388W, hits give low values 0.985 | locus YDR502C, strain sam2, hits give low values 0.978 | locus YEL061C, strain CIN8, hits give low values 1.01 | locus YER110C, hits give low values 0.995 | locus YER155C, strain BEM2, hits give low values 0.995 | locus YER167W, strain BCK2, hits give low values 0.996 | locus YGL078C, strain dbp3, hits give low values 0.985 | locus YGL086W, strain mad1, hits give low values 0.989 | locus YGL248W, strain PDE1, hits give low values 0.994 | locus YGR135W, strain pre9, hits give low values 0.996 | locus YGR252W, strain gcn5, hits give low values 0.918 | locus YHR030C, strain SLT2, hits give low values 1 | locus YHR079C, strain IRE1 (second series), hits give low values 0.987 | locus YHR094C, strain hxt1, hits give low values 0.986 | locus YHR129C, strain ARP1, hits give low values 1 | locus YHR200W, strain rpn10, hits give low values 0.983 | locus YIL066C, strain RNR3, hits give low values 1 | locus YIL073C, strain SPO22, hits give low values 0.983 | locus YIL125W, strain kgd1, hits give low values 0.995 | locus YIR030C, strain dcg1, hits give low values 0.993 | locus YJL095W, strain BCK1, hits give low values 0.994 | locus YJL134W, strain LCB3, hits give low values 1 | locus YJL168C, strain set2, hits give low values 0.994 | locus YJL187C, strain SWE1 (second series), hits give low values 1 | locus YJR043C, strain POL32, hits give low values 0.958 | locus YKL009W, strain mrt4, hits give low values 0.977 | locus YKL068W, hits give low values 1 | locus YKL085W, strain MDH1 (second series), hits give low values 1.01 | locus YKL085W, strain MDH1, hits give low values 1.01 | locus YKL190W, strain CNB1, hits give low values 1 | locus YKR001C, strain vps1, hits give low values 0.935 | locus YLR039C, strain RIC1, hits give low values 0.787 | locus YLR058C, strain SHM2, hits give low values 1 | locus YLR102C, strain apc9, hits give low values 0.982 | locus YLR262C, strain YPT6, hits give low values 0.811 | locus YLR268W, strain sec22, hits give low values 0.985 | locus YLR330W, strain CHS5, hits give low values 1 | locus YLR342W, strain FKS1 (second series), hits give low values 0.978 | locus YLR371W, strain rom2, hits give low values 0.999 | locus YLR418C, strain cdc73, hits give low values 0.92 | locus YML016C, strain PPZ1, hits give low values 1.01 | locus YML032C, strain rad52, hits give low values 0.999 | locus YML124C, strain tub3, hits give low values 0.99 | locus YMR078C, strain ctf18, hits give low values 1 | locus YMR223W, strain ubp8, hits give low values 0.996 | locus YMR307W, strain GAS1, hits give low values 0.827 | locus YNL067W, strain RPL9B, hits give low values 1.01 | locus YNL233W, strain BNI4, hits give low values 0.968 | locus YNL250W, strain rad50, hits give low values 1.01 | locus YNL271C, strain bni1, hits give low values 1 | locus YNL298W, strain CLA4, hits give low values 1 | locus YNL307C, strain MCK1, hits give low values 0.994 | locus YNR052C, strain pop2, hits give low values 1.01 | locus YOL006C, strain TOP1, hits give low values 0.977 | locus YOL012C, strain htz1 0.768 | locus YOL147C, strain pex11, hits give low values 0.987 | locus YOR061W, strain CKA2, hits give low values 1 | locus YOR069W, strain VPS5, hits give low values 1.01 | locus YOR136W, strain idh2, hits give low values 0.99 | locus YOR144C, strain elg1, hits give low values 0.996 | locus YOR184W, strain ser1, hits give low values 0.974 | locus YOR316C, strain cot1, hits give low values 0.986 | locus YPL241C, strain CIN2, hits give low values 1 | locus YPR119W, strain clb2, hits give low values 0.989 | locus YPR141C, strain kar3, hits give low values 0.991 | locus YPR163C, strain tif3, hits give low values 0.99 | locus YPR167C, strain met16, hits give low values 1 | strain wtn01, hits give low values 0.975
